Cruzain Triton: blocks cruzain activity in presence of Triton detergent | P25779 | purified cruzain, Z-FR-AMC fluorescence, 0.01% Triton | Potency, µM, most hits filed as inhibitors | 200,000 tested, 0.43% active | AID 1478; further: nearly all actives have a fitted effect of over 40% in size
Target sequence (P25779 123-467 limits assumed): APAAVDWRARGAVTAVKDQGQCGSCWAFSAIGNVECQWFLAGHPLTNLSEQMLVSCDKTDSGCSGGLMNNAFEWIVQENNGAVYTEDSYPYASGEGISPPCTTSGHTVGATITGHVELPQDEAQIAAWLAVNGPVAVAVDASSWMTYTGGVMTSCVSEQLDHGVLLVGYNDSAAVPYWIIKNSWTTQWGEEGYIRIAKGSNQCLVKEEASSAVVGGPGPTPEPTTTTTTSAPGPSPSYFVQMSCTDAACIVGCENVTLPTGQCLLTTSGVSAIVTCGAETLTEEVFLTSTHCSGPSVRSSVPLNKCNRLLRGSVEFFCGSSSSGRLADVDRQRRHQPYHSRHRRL
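Cysteine protease activity tested under reducing, mildly acidic conditions (100 mM sodium acetate pH 5.5, 5 mM DTT) plus 0.01% Triton X-100. Cruzain 1.5 nM; substrate Z-FR-AMC 2 uM; 15 min compound preincubation at room temperature.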
Cruzain inh noDet: inhibitors of Trypanosoma cruzi cruzain without detergent; purified cruzain, Z-FR-AMC fluorescence, no detergent; Potency, µM, usual class: inhibitors; 200,000 tested, 2.3% active; further: nearly all actives have a fitted effect of over 40% in size
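Detergent-free condition (0.00005% Triton X-100) in acetate buffer pH 5.5 with DTT. 1.5 nM enzyme and compound were pre-mixed 15 min, then 2 uM Z-FR-AMC substrate added; reaction progress from fluorescence change between first and third reads (60 s).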
Numbers stand for hits; . = inactive; ? = inconclusive. Only some compounds are listed: those with a hit (about 2.5% of all), similar ones and a draw of the others. The call rests on the fitted dose curve; in most records, active means well fitted curve in the direction sought with a large enough effect; inconclusive means small, poorly fitted or top-dose-only effect, or another doubt; inactive means no such curve, though single readings can be large; an effect the other way counts as inactive or inconclusive.

SMILES	Cruzain Triton	Cruzain inh noDet
COc1ccc(Cl)cc1NC(=O)Cn1c(=O)n(Cc2ccco2)c(=O)c2cccnc21	.	.
COc1cc(OC)c2c(C)c(CC(=O)N3CCCCC3)c(=O)oc2c1	.	.
CCOP(=O)(OCC)c1nc(-c2ccc(C)cc2)oc1NCc1ccccc1	.	?
CC(/C=C/c1ccccc1)=N\Nc1nc(-c2ccccc2)cs1	.	25µM
CCOC(=O)c1c(NC(=O)C(=O)N/N=C/c2ccccc2O)sc2c1CCCCC2	.	7.94µM
CC1=NN(c2ccc(S(=O)(=O)O)cc2C)C(=[OH+])[C@H]1N=Nc1cc(S(=O)(=O)O)ccc1C(=O)O.O.[Cr]	.	.
O=C(COc1ccc2oc3c(c2c1)CCCC3)Nc1ccc(Cl)cc1	.	.
O=C(N/N=C/c1cccc([N+](=O)[O-])c1)c1cccs1	.	.
O=C(Nc1ccc(/C=C/c2nc3ccccc3o2)cc1)c1cccc(C(F)(F)F)c1	.	7.9µM
Cc1nn(-c2ccc(S(=O)(=O)O)cc2)c(O)c1N=Nc1ccc(-c2ccc(N=Nc3ccc4c(S(=O)(=O)O)cc(S(=O)(=O)O)c(N)c4c3O)c(O)c2)cc1O.[Cu].[Cu]	.	.
O=C(/C=C/c1cccnc1)c1ccc(NC(=O)c2cccc(Br)c2)cc1	.	25µM
COc1cc(OC)c(NC(=O)c2oc3ccc4c(c3c2C)C(=O)CC(C)(C)O4)cc1Cl	.	.
O=C(CSc1nc2ccccc2nc1Cc1ccccc1)N1CCCc2ccccc21	.	.
Oc1ccc(NCc2ccc(OCc3ccccc3)cc2)cc1	.	.
CCOC(=O)c1noc2nc(C)n(CC(=O)Nc3ccc(OC)c(Cl)c3)c(=O)c12	.	.
COCC(C)NC(=O)C1=CC(c2ccc3c(c2)OCO3)=NS(=O)(=O)N1C (centres undefined)	.	.
Cn1cc(S(=O)(=O)N2CCCCCC2)cc1C(=O)NCc1ccc(Cl)cc1	.	.
COc1ccccc1N1CCN(c2nc3ccc(C(=O)c4ccccc4)cc3n3c(C)nnc23)CC1	.	.
CCOc1ccc(-c2nc(SCC(=O)c3ccccc3)n[nH]2)cc1	.	?
NS(=O)(=O)C[C-]1C=C[CH]([Sb-]([Cl])([Cl])([Cl])([Cl])[Cl])C=C1.c1ccncc1 (centres undefined)	.	.
COc1ccc2c(c1)c1nnc(SCC(=O)N3CCCCC3C)nc1n2C (centres undefined)	14µM	.
O=S(=O)(Nc1ccc(-c2ccc(N3CCCC3)nn2)cc1)c1cccc(C(F)(F)F)c1	.	.
COc1ccc(-c2oc3ncn4nc(Cc5ccccc5)nc4c3c2-c2ccc(OC)cc2)cc1	.	10µM
COc1c(C)c2c(c(O)c1CC=C(C)CCC(=O)OCCN1CCOCC1)C(=O)OC2	.	.
CCOc1ccc2c(C)nc(NC3=NC(C)(C)C=C(C)N3)nc2c1	15.8µM	15.8µM
SMILES	Cruzain Triton	Cruzain inh noDet
COc1cc(OC)c(NC(=O)c2csc3c2CCC(C)C3)cc1Cl (centres undefined)	.	.
CCOC(=O)c1cc(-c2ccccc2)nn1Cc1ccccc1	.	.
Cc1cccc2sc(NC(=O)c3cccc(S(=O)(=O)N4CCc5ccccc54)c3)nc12	.	10µM
CCN(CCO)c1ncnc2c1sc1nc(C(C)C)c3c(c12)CC(C)(C)OC3	.	?
CCOc1ccccc1C(=O)Nc1ccc2nc3c(c(Nc4ccc(OC)c(OC)c4)c2c1)CCCC3	.	.
Cc1ccc(-n2nnc(-c3nsc(NC(=O)c4ccccc4C)n3)c2C)cc1Cl	.	.
O=C1c2cccc(O)c2C(=O)c2c(O)cccc21	.	.
CCc1ccc(-n2cnc3cc(C(=O)NCc4ccc(C)cc4)ccc32)cc1	.	.
COC(=O)c1ccc(NC(=O)CSc2nnc(COc3ccc4c(c3)CCCC4)o2)cc1	.	10µM
COC(=O)c1ccc(/C=N/Nc2nc(-c3ccccc3)cs2)cc1	.	13µM
CS(=O)(=O)N1CCC2(CC1)CN(c1ccc(-c3ccccc3)cc1)C2	.	.
COc1ccc(-c2nnn(CC(=O)c3c[nH]c4ccccc34)n2)cc1OC	.	.
O=C(Cn1nc(-c2ccc(Cl)cc2)c2ccccc2c1=O)Nc1cccc(Br)c1	.	.
Cc1cccc(N2C(=O)c3cccc4c(N5CCCCC5)c([N+](=O)[O-])cc(c34)C2=O)c1C	.	?
NC(=NCc1ccc(Cl)c(Cl)c1)NC(=O)c1nc(Cl)c(N)nc1N	.	?
Cc1cccc(-n2c3c(cc(-c4nc(-c5ccc(Cl)cc5)cs4)c2=O)C(=O)CC(C)(C)C3)c1	.	.
CCc1ccccc1NC(=O)Nc1cc(C(=O)NCc2ccc(C(C)C)cc2)ccc1N1CCCC1	.	.
COc1cc2c(cc1NC(=O)COc1ccccc1OC)oc1ccccc12	.	.
COc1ccccc1-c1nnc(SCC(=O)c2ccc(Cl)cc2)n1-c1ccccc1	.	25µM
COc1ccc(-c2cn3c(n2)sc2cc(C(=O)Nc4ccc(F)cc4Cl)ccc23)cc1	.	.
C/C(=N\Nc1nc(-c2ccccc2)cs1)c1cccs1	?	7.9µM
S=C(Nc1ccccc1)Nc1nc2ccccc2n1CCOc1ccc(Cl)cc1	.	10µM
Cc1c(Cc2ccccc2)sc(/N=C/c2ccc3ccccc3c2)c1C(N)=O	.	6.3µM
COc1ccc(OCc2nc3c4c(-c5ccc(OC)cc5)c(-c5ccc(OC)cc5)oc4ncn3n2)cc1	.	.
COc1ccc(Cc2nc3ccc(C(=O)NCCc4ccc(Cl)cc4)cc3o2)cc1	.	.
SMILES	Cruzain Triton	Cruzain inh noDet
O=[N+]([O-])c1ccc(N2CCN(S(=O)(=O)c3ccccc3[N+](=O)[O-])CC2)cc1N1CCc2ccccc2C1	.	6.3µM
CCn1c(=O)cc(SCC(=O)N2CCN(c3cc(C)ccc3C)CC2)c2ccccc21	.	?
CCCN(CCC)S(=O)(=O)c1ccc(C(=O)Nc2cc3oc4ccccc4c3cc2OC)cc1	.	15.8µM
CCc1ccc(-n2nc(C)c3c(C)cc(=O)n(CC(=O)Nc4cc(C)ccc4C)c32)cc1	.	.
O=C1SCC(c2ccc(Cl)cc2Cl)=NN1Cc1nnc(-c2ccccc2)o1	.	16µM
COc1ccc(C2C(C#N)=C(N)Oc3c2c(=O)oc2ccccc32)cc1Cn1cc([N+](=O)[O-])cn1 (centres undefined)	.	25µM
Cc1ccccc1CN1C(=O)c2ccccc2Sc2ccc(C(=O)NCc3cccs3)cc21	.	?
O=C1NC(=O)/C(=C/c2ccccc2Oc2ccc(Cl)cc2)S1	.	20µM
CCOc1ccc2nc(NC3=NC(c4ccc(OC)cc4)CC(=O)N3)nc(C)c2c1 (centres undefined)	8.91µM	?
Cc1ccc(-c2nn(-c3ccccc3)cc2C(=O)OCC(=O)Nc2ncc(Cl)cc2Cl)cc1	.	32µM
CCc1ccc(OCc2nnc(SCC(=O)Nc3cccc(C(=O)N4CCOCC4)c3)o2)cc1	.	?
O=C(Nc1nc2c(Cl)cccc2s1)c1ccc(S(=O)(=O)N2CCc3ccccc32)cc1	.	3.16µM
O=C(NCc1cccs1)c1ccc(CSc2nc3ccncc3n2Cc2ccccc2F)cc1	.	.
CCCOc1ccc(NC(=O)CC2C(=O)N(c3ccc(C)cc3)C(=O)N2C2CCCC2)cc1 (centres undefined)	.	.
CC1CCC(NC(=O)c2ccc3c(c2)N(Cc2cccc(F)c2)C(=O)c2ccccc2S3)CC1 (centres undefined)	.	?

Screening data from PubChem BioAssay.
